Most compounds without a hit are left out; they make up all but 1.6% or so of the library.
Sa ugtP lethal – growth inhibition of ugtP-null S. aureus, primary screen, RN4220 ugtP deletion, OD600; 16 h; growth inhibition, % (concentration not given with the values); 330,000 compounds, 0.54% hits; in the data active = growth inhibition above about 68%
CCHF vOTU inh – CCHFV vOTU protease inhibitors, primary screen, biochemical, Pep-AMC substrate, fluorescence; 370,000 compounds, 0.55% hits; inhibition, % at 11.5 µM; Crimean-Congo hemorrhagic fever virus L polyprotein viral ovarian tumor (vOTU) protease …; AID 651958, 2012; in the data active = inhibition above about 30%
BJeLR lethal – MLPCN primary cell-based screen for lethality selective to Ras in HRASV12 cells; 300,000 compounds, 0.17% hits; BJeLR (HRASV12) viability, CellTiter-Glo ATP luminescence, 48 h; inhibition, % (concentration not given with the values); in the data active = inhibition above about 50%
RN4220 kill – growth inhibition of S. aureus RN4220, primary screen, OD600. 16 h. inhibition, % (no concentration beside the values). 330,000 compounds, 0.33% hits; in the data active = inhibition above about 85%
Mtb hypoxia rep – PubChem AID 1159583 | M. tuberculosis hypoxia-regulated fluorescent reporter, fluorescence | 300,000 compounds, 0.1% hits | fluorescence inhibition, % (concentration not given with the values); in the data active = fluorescence inhibition mostly above about 23%, no sharp cut-off; inactive = mostly below about 17%
RecA splice inh – Mtb RecA intein splicing inhibitors, primary screen, biochemical, fluorescence, HTS | cell-free RecA intein splicing | inhibition, % (test concentration not listed) | 290,000 compounds, 0.75% hits | AID 2221, 2009; in the data active = inhibition above about 30%
Target sequence (P9WHJ3 whole entry, looked up, canonical isoform): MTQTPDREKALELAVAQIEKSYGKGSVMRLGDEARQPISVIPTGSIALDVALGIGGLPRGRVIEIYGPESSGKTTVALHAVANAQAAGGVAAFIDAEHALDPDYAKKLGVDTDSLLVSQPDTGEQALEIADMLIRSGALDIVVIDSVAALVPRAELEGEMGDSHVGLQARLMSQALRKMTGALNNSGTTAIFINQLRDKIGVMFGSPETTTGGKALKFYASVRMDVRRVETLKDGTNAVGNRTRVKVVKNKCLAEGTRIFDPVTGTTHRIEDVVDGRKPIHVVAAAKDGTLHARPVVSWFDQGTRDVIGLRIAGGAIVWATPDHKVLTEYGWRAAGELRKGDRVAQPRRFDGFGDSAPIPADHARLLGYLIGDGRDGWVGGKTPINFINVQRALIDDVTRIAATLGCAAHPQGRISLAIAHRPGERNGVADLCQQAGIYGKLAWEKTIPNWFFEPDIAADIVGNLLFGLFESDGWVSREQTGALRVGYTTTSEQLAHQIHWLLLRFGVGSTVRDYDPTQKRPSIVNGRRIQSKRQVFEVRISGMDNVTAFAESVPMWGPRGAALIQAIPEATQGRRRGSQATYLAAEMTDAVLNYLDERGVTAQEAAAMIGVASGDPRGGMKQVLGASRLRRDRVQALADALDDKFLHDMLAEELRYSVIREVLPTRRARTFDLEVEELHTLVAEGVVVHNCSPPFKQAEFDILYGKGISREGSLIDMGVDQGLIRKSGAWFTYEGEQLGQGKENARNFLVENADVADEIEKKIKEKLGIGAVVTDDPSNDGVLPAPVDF
Hits are given with their value; i = inactive; nt = no result given.

SMILES	Sa ugtP lethal	CCHF vOTU inh	BJeLR lethal	RN4220 kill	Mtb hypoxia rep	RecA splice inh
COc1ccc(C=C2SC(=S)N(CCCC(=O)Nc3ccc(C(=O)O)c(O)c3)C2=O)cc1OC	nt	i	nt	nt	nt	nt
COc1ccc2c(c1)OCC1C2N2C(=O)CNC(=O)[C@@]2(C)C1c1ccccc1 (some centres not stated)	i	nt	nt	i	i	nt
CCOC(=O)c1c(NS(=O)(=O)c2ccc(Br)cc2)sc2c1CCC2	98	i	i	112	nt	i
CC(=O)OC1CC(OC2C(O)CC(OC3C(O)CC(OC4CCC5(C)C(CCC6C5CCC5(C)C(C7=CC(=O)OC7)CCC65O)C4)OC3C)OC2C)OC(C)C1OC1OC(CO)C(O)C(O)C1O (configuration not stated)	nt	i	nt	nt	nt	nt
CCN1C(=Cc2ccc3ccccc3[n+]2CC)C=Cc2ccccc21	99.8	nt	nt	100.2	nt	nt
COC1(OC)C(/C=C\c2ccc(C)cc2)C(C#N)(C#N)C1(OC)OC (configuration not stated)	i	nt	nt	i	i	nt
CCCCOCCCNC(=O)NC(C(=O)OC)C(C)C (configuration not stated)	i	nt	nt	i	i	nt
CCN(CC)CCN1C(=O)/C(=C\c2ccc(Cl)c([N+](=O)[O-])c2)SC1=Nc1ccc(OC)cc1	93	i	88	i	i	i
CCN1C(=O)C2C(c3ccc(OC)cc3)N3C(=O)CN(CCOC)C(=O)[C@@]3(Cc3ccccc3)C2C1=O (some centres not stated)	i	nt	nt	i	i	nt
COc1cc(/C=C/c2cc[n+](C)cc2)ccc1OCC(=O)Nc1ccc(Cl)c(Cl)c1	100	i	i	i	i	40
CN(CC(=O)Nc1ccccc1Cl)C(=O)COC(=O)c1cccs1	i	i	nt	i	i	nt
N#Cc1ccc(CSc2ncnc3c2cnn3Cc2ccccc2)cc1	i	i	i	i	nt	i
COc1ccc(C2=C(N)c3ccccc3C2=O)cc1	i	nt	i	i	i	i
Cc1ccccc1OCc1nc2ccccc2c(=O)n1N=Cc1cn[nH]c1-c1ccc(Br)cc1	i	nt	nt	i	i	nt
O=[N+]([O-])c1nn(-c2cccc(Cl)c2)n(O)c1=NCc1cccnc1	i	i	i	i	57	i
CCN1/C(=C\C=C\C2=[N+](CC)c3ccccc3C2(C)C)C(C)(C)c2ccccc21	100.4	nt	88.1	100.2	i	i
CCn1cc(C(=O)O)c(=O)c2cc(F)c(N3CCNCC3)cc21	nt	nt	i	nt	nt	i
C=CCC(CC(=O)NCCO)C(=O)NC(COC(=O)C(CC=C)Cc1ccc(F)cc1)Cc1ccccc1 (configuration not stated)	i	nt	nt	i	i	nt
CCOC(=O)c1c(N)n(Cc2ccco2)c2nc3ccccc3nc12	i	i	nt	i	i	nt
CCN(CC)c1ccc(C=NNc2ccccc2)c(O)c1	i	nt	nt	i	i	nt
CC(C)c1ccc(-n2c(-c3ccccc3)c[n+]3c2CCc2ccccc2-3)cc1	100	i	i	96	nt	i
CN(C)S(=O)(=O)c1ccc(N2CCCC2)c(C(=O)NNC(=O)c2ccccc2)c1	i	i	nt	95.5	i	nt
CCCOc1ccc(C(=O)NNC(=S)NC(=O)c2ccco2)cc1	90	i	i	87	i	i
COc1ccc(OCc2n(CC(=O)OC3CC(C)CCC3C(C)C)c3ccccc3[n+]2C)cc1 (configuration not stated)	100	i	i	101	nt	i
O=C1OC(CN2CCOCC2)CN1N=Cc1ccc([N+](=O)[O-])o1 (configuration not stated)	100	i	nt	100	i	nt
SMILES	Sa ugtP lethal	CCHF vOTU inh	BJeLR lethal	RN4220 kill	Mtb hypoxia rep	RecA splice inh
Cc1nnc(SCC2=C(C(=O)O)N3C(=O)C(NC(=O)c4cccc(F)c4F)C3SC2)s1 (configuration not stated)	101	i	i	100	i	i
Cc1cc(C)c2nc(NC(=O)c3ccc([N+](=O)[O-])o3)sc2c1	99	i	i	i	i	i
CC(Oc1ccc(Cl)cc1Cl)c1nc(-c2ccc(NC(=O)c3cccnc3)cc2)no1 (configuration not stated)	i	i	72.3	i	nt	i
CCC1(CC)C(=O)C2=C3C(CC(C(=O)OC)CC(C(=O)OC)C31)n1c(=O)n(C)c(=O)n1C2C (configuration not stated)	i	nt	nt	i	i	nt
CN1CCC(=O)N(C(CO)c2ccccc2)CC1 (configuration not stated)	i	nt	nt	i	i	nt
CN1CCC(Oc2ccc(Sc3ccccc3)cc2)CC1	94	i	i	i	i	i
CCCCCN1C=CC(=C2C(=O)c3ccccc3C2=O)C=C1	i	i	51.2	i	i	i
CC(=O)c1ccc(N2CCN(C(=O)c3cc(-c4ccc5c(c4)OCO5)nc4ccccc34)CC2)cc1	100.6	i	i	i	nt	i
CCCn1c(=O)c(C(=O)NNS(=O)(=O)c2ccc(Cl)cc2)c(O)c2ccccc21	100.4	i	i	99.1	i	i
CCc1ccc2c(c1)/C(=C/C(=O)c1cccs1)C(=O)N2	97.1	i	i	97.0	i	i
COc1ccc(CCNC(=O)c2cc(-c3ccccn3)nc3ccccc23)cc1	i	i	nt	i	29.9	nt
CC1=C(C(=O)O)N2C(=O)C(NC(=O)Cc3ccccc3)C2SC1 (configuration not stated)	i	i	i	i	i	i
CCCCCCCCCCCCCCCC[n+]1ccc(C(N)=O)cc1	100	i	nt	100	i	nt
CC1CN(C(C)CO)C(=O)c2cc(NC(=O)Nc3ccccc3)ccc2OC1CN(C)S(=O)(=O)c1cn(C)cn1 (configuration not stated)	i	nt	nt	i	i	nt
Nn1cnnc1NN=Cc1ccc(-c2ccccc2[N+](=O)[O-])o1	i	nt	nt	i	i	nt
CCCCCc1c(-c2ccc(OC)cc2)ncn1CCc1ccccc1OC	nt	i	nt	nt	nt	nt
CC(NC(=O)c1nc[nH]c1C(=O)NCCCCCNC(=O)OC(C)(C)C)C(=O)OCc1ccccc1 (configuration not stated)	i	nt	nt	i	i	nt
N#CC(C#N)=c1ccc2c(c1)N1C3=C(CCCC3)CC3CCCCC31N=2 (configuration not stated)	92	i	i	91	nt	i
CCN(CC)c1ccc(/C=N/NC(=O)c2ccco2)c(O)c1	nt	i	57.8	nt	nt	i
CC(=O)N(C1=C(N)C(=O)c2ccccc2C1=O)C(C)C	i	i	i	i	i	i
O=C(Cc1ccc(Cl)cc1)c1c[nH]c(C(=O)NCc2cccnc2)c1	i	i	78	i	i	i
O=C(CCN1C(=O)/C(=C\c2ccccc2F)SC1=S)Nc1ccc(C(=O)O)c(O)c1	nt	i	i	nt	nt	32.0
Cc1ccc(C#CC[N+]2(CC#Cc3ccc(C)cc3)CCCCC2)cc1	96.1	i	i	i	i	i
